# Source: the supplement of paper PMC4466140
# Experiments:
# Experiment in all cases: SPOT peptide array binding signal intensity (averaged, normalized) (arbitrary units (background-subtracted, floor 0; scale differs between SH3 domains)); higher = stronger binding of the SH3 domain to the peptide
# AgAbp1 = biological target: AgAbp1
# Summary of the method: (§1)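 SH3 domains from four yeast species were expressed as GST fusions in E. coli BL21(DE3) and purified on glutathione Sepharose. Each was incubated at 10 μg/ml overnight at 4°C in TBS-based blocking buffer on cellulose membranes bearing synthetic 15-mer peptides, in which serines replaced cysteines. Bound protein was detected with anti-GST antibody, an HRP anti-mouse secondary and luminol, then imaged and quantified with Genespotter. The binding signal is the normalized, background-subtracted spot intensity averaged over replicates, in arbitrary units that are not the same from one domain to another.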
# AgBbc1 = biological target: AgBbc1
# Summary of the method: as §1
# AgBem1-D1 = biological target: AgBem1-D1
# Summary of the method: as §1
# AgBzz1-D1 = biological target: AgBzz1-D1
# Summary of the method: as §1
# AgBzz1-D2 = biological target: AgBzz1-D2
# Summary of the method: as §1
# AgCyk3 = biological target: AgCyk3
# Summary of the method: as §1
# AgFus1 = biological target: AgFus1
# Summary of the method: as §1
# AgHof1 = biological target: AgHof1
# Summary of the method: as §1
# AgHse1 = biological target: AgHse1
# Summary of the method: as §1
# AgLsb1 = biological target: AgLsb1
# Summary of the method: as §1
# AgLsb4 = biological target: AgLsb4
# Summary of the method: as §1
# AgMyo5 = biological target: AgMyo5
# Summary of the method: as §1
# AgNbp2 = biological target: AgNbp2
# Summary of the method: as §1
# AgRvs167 = biological target: AgRvs167
# Summary of the method: as §1
# AgSho1 = biological target: AgSho1
# Summary of the method: as §1
# AgSla1-D1-D2 = biological target: AgSla1-D1-D2
# Summary of the method: as §1
# AgSla1-D3 = biological target: AgSla1-D3
# Summary of the method: as §1
# CaAbp1-D1 = biological target: CaAbp1-D1
# Summary of the method: as §1
# CaAbp1-D2 = biological target: CaAbp1-D2
# Summary of the method: as §1
# CaBbc1 = biological target: CaBbc1
# Summary of the method: as §1
# CaBem1-D1 = biological target: CaBem1-D1
# Summary of the method: as §1
# CaBzz1-D1 = biological target: CaBzz1-D1
# Summary of the method: as §1
# CaBzz1-D2 = biological target: CaBzz1-D2
# Summary of the method: as §1
# CaCyk3 = biological target: CaCyk3
# Summary of the method: as §1
# CaFus1 = biological target: CaFus1
# Summary of the method: as §1
# CaHof1 = biological target: CaHof1
# Summary of the method: as §1
# CaHse1 = biological target: CaHse1
# Summary of the method: as §1
# CaLsb1 = biological target: CaLsb1
# Summary of the method: as §1
# CaLsb4 = biological target: CaLsb4
# Summary of the method: as §1
# CaMyo5 = biological target: CaMyo5
# Summary of the method: as §1
# SpBzz1-D2 = biological target: SpBzz1-D2
# Summary of the method: as §1
# SpCyk3 = biological target: SpCyk3
# Summary of the method: as §1
# SpHof1 = biological target: SpHof1
# Summary of the method: as §1
# SpHof1-2 = biological target: SpHof1-2
# Summary of the method: as §1
# SpHof1-3 = biological target: SpHof1-3
# Summary of the method: as §1
# SpHse1 = biological target: SpHse1
# Summary of the method: as §1
# SpLsb1 = biological target: SpLsb1
# Summary of the method: as §1
# SpLsb4 = biological target: SpLsb4
# Summary of the method: as §1
# SpMyo1 = biological target: SpMyo1
# Summary of the method: as §1
# SpNbp2 = biological target: SpNbp2
# Summary of the method: as §1
# SpPex13 = biological target: SpPex13
# Summary of the method: as §1
# SpRvs167 = biological target: SpRvs167
# Summary of the method: as §1
# SpSla1-D1-D2 = biological target: SpSla1-D1-D2
# Summary of the method: as §1
# SpSla1-D3 = biological target: SpSla1-D3
# Summary of the method: as §1
# CaNbp2 = biological target: CaNbp2
# Summary of the method: as §1
# CaRvs167 = biological target: CaRvs167
# Summary of the method: as §1
# CaRvs167-3 = biological target: CaRvs167-3
# Summary of the method: as §1
# CaSho1 = biological target: CaSho1
# Summary of the method: as §1
# CaSla1-D1-D2 = biological target: CaSla1-D1-D2
# Summary of the method: as §1
# CaSla1-D3 = biological target: CaSla1-D3
# Summary of the method: as §1
# ScAbp1 = biological target: ScAbp1
# Summary of the method: as §1
# ScBbc1 = biological target: ScBbc1
# Summary of the method: as §1
# ScBem1-D1 = biological target: ScBem1-D1
# Summary of the method: as §1
# ScBzz1-D1 = biological target: ScBzz1-D1
# Summary of the method: as §1
# ScBzz1-D2 = biological target: ScBzz1-D2
# Summary of the method: as §1
# ScCyk3 = biological target: ScCyk3
# Summary of the method: as §1
# ScFus1 = biological target: ScFus1
# Summary of the method: as §1
# ScHof1 = biological target: ScHof1
# Summary of the method: as §1
# ScHse1 = biological target: ScHse1
# Summary of the method: as §1
# ScLsb1 = biological target: ScLsb1
# Summary of the method: as §1
# ScLsb2 = biological target: ScLsb2
# Summary of the method: as §1
# ScLsb3 = biological target: ScLsb3
# Summary of the method: as §1
# ScLsb4 = biological target: ScLsb4
# Summary of the method: as §1
# ScMyo3 = biological target: ScMyo3
# Summary of the method: as §1
# ScMyo5 = biological target: ScMyo5
# Summary of the method: as §1
# ScNbp2 = biological target: ScNbp2
# Summary of the method: as §1
# ScPex13 = biological target: ScPex13
# Summary of the method: as §1
# ScRvs167 = biological target: ScRvs167
# Summary of the method: as §1
# ScSho1 = biological target: ScSho1
# Summary of the method: as §1
# ScSla1-D1-D2 = biological target: ScSla1-D1-D2
# Summary of the method: as §1
# ScSla1-D3 = biological target: ScSla1-D3
# Summary of the method: as §1
# SpAbp1-D1 = biological target: SpAbp1-D1
# Summary of the method: as §1
# SpBbc1 = biological target: SpBbc1
# Summary of the method: as §1
# SpBzz1-D1 = biological target: SpBzz1-D1
# Summary of the method: as §1
binder,measurement,setting,value
ALFRLSFFFPLDPAY,SPOT peptide array binding signal intensity,AgAbp1,90.5
same,SPOT peptide array binding signal intensity,AgBbc1,59.5
same,SPOT peptide array binding signal intensity,AgBem1-D1,487
same,SPOT peptide array binding signal intensity,AgBzz1-D1,204
same,SPOT peptide array binding signal intensity,AgBzz1-D2,161
same,SPOT peptide array binding signal intensity,AgCyk3,40.5
same,SPOT peptide array binding signal intensity,AgFus1,3740
same,SPOT peptide array binding signal intensity,AgHof1,184
same,SPOT peptide array binding signal intensity,AgHse1,2470
same,SPOT peptide array binding signal intensity,AgLsb1,66
same,SPOT peptide array binding signal intensity,AgLsb4,1960
same,SPOT peptide array binding signal intensity,AgMyo5,6.5
same,SPOT peptide array binding signal intensity,AgNbp2,796
same,SPOT peptide array binding signal intensity,AgRvs167,40.7
same,SPOT peptide array binding signal intensity,AgSho1,2320
same,SPOT peptide array binding signal intensity,AgSla1-D1-D2,150
same,SPOT peptide array binding signal intensity,AgSla1-D3,25.5
same,SPOT peptide array binding signal intensity,CaAbp1-D1,494
same,SPOT peptide array binding signal intensity,CaAbp1-D2,621
same,SPOT peptide array binding signal intensity,CaBbc1,162
same,SPOT peptide array binding signal intensity,CaBem1-D1,141
same,SPOT peptide array binding signal intensity,CaBzz1-D1,574
same,SPOT peptide array binding signal intensity,CaBzz1-D2,416
same,SPOT peptide array binding signal intensity,CaCyk3,68
same,SPOT peptide array binding signal intensity,CaFus1,4730
same,SPOT peptide array binding signal intensity,CaHof1,10
same,SPOT peptide array binding signal intensity,CaHse1,985
same,SPOT peptide array binding signal intensity,CaLsb1,79.5
same,SPOT peptide array binding signal intensity,CaLsb4,278
same,SPOT peptide array binding signal intensity,CaMyo5,156
NTMKKRPAPPSLPSL,SPOT peptide array binding signal intensity,SpBzz1-D2,257
same,SPOT peptide array binding signal intensity,SpCyk3,2
same,SPOT peptide array binding signal intensity,SpHof1,144
same,SPOT peptide array binding signal intensity,SpHof1-2,41.8
same,SPOT peptide array binding signal intensity,SpHof1-3,227
same,SPOT peptide array binding signal intensity,SpHse1,602
same,SPOT peptide array binding signal intensity,SpLsb1,12.2
same,SPOT peptide array binding signal intensity,SpLsb4,788
same,SPOT peptide array binding signal intensity,SpMyo1,196
same,SPOT peptide array binding signal intensity,SpNbp2,308
same,SPOT peptide array binding signal intensity,SpPex13,55
same,SPOT peptide array binding signal intensity,SpRvs167,110
same,SPOT peptide array binding signal intensity,SpSla1-D1-D2,15
same,SPOT peptide array binding signal intensity,SpSla1-D3,156
GRSRLFPHSPLGRSS,SPOT peptide array binding signal intensity,AgAbp1,93
same,SPOT peptide array binding signal intensity,AgBbc1,13.8
same,SPOT peptide array binding signal intensity,AgBem1-D1,88.5
same,SPOT peptide array binding signal intensity,AgBzz1-D1,26.5
same,SPOT peptide array binding signal intensity,AgBzz1-D2,0.5
same,SPOT peptide array binding signal intensity,AgCyk3,0.5
same,SPOT peptide array binding signal intensity,AgFus1,454
same,SPOT peptide array binding signal intensity,AgHof1,14.5
same,SPOT peptide array binding signal intensity,AgHse1,716
same,SPOT peptide array binding signal intensity,AgLsb1,0.75
same,SPOT peptide array binding signal intensity,AgLsb4,39.5
same,SPOT peptide array binding signal intensity,AgMyo5,≤ 0
same,SPOT peptide array binding signal intensity,AgNbp2,177
same,SPOT peptide array binding signal intensity,AgRvs167,3.42
same,SPOT peptide array binding signal intensity,AgSho1,52.8
same,SPOT peptide array binding signal intensity,AgSla1-D1-D2,26
same,SPOT peptide array binding signal intensity,AgSla1-D3,11.2
same,SPOT peptide array binding signal intensity,CaAbp1-D1,491
same,SPOT peptide array binding signal intensity,CaAbp1-D2,410
same,SPOT peptide array binding signal intensity,CaBbc1,105
same,SPOT peptide array binding signal intensity,CaBem1-D1,35
same,SPOT peptide array binding signal intensity,CaBzz1-D1,53.5
same,SPOT peptide array binding signal intensity,CaBzz1-D2,39.2
same,SPOT peptide array binding signal intensity,CaCyk3,3.5
same,SPOT peptide array binding signal intensity,CaFus1,1070
same,SPOT peptide array binding signal intensity,CaHof1,0.75
same,SPOT peptide array binding signal intensity,CaHse1,11.1
same,SPOT peptide array binding signal intensity,CaLsb1,1
same,SPOT peptide array binding signal intensity,CaLsb4,≤ 0
same,SPOT peptide array binding signal intensity,CaMyo5,≤ 0
same,SPOT peptide array binding signal intensity,CaNbp2,539
same,SPOT peptide array binding signal intensity,CaRvs167,3.5
same,SPOT peptide array binding signal intensity,CaRvs167-3,43.8
same,SPOT peptide array binding signal intensity,CaSho1,513
same,SPOT peptide array binding signal intensity,CaSla1-D1-D2,76.5
same,SPOT peptide array binding signal intensity,CaSla1-D3,≤ 0
same,SPOT peptide array binding signal intensity,ScAbp1,144
same,SPOT peptide array binding signal intensity,ScBbc1,≤ 0
same,SPOT peptide array binding signal intensity,ScBem1-D1,57.2
same,SPOT peptide array binding signal intensity,ScBzz1-D1,6.5
same,SPOT peptide array binding signal intensity,ScBzz1-D2,29.5
same,SPOT peptide array binding signal intensity,ScCyk3,91.5
same,SPOT peptide array binding signal intensity,ScFus1,374
same,SPOT peptide array binding signal intensity,ScHof1,≤ 0
same,SPOT peptide array binding signal intensity,ScHse1,2660
same,SPOT peptide array binding signal intensity,ScLsb1,≤ 0
same,SPOT peptide array binding signal intensity,ScLsb2,≤ 0
same,SPOT peptide array binding signal intensity,ScLsb3,212
same,SPOT peptide array binding signal intensity,ScLsb4,1.5
same,SPOT peptide array binding signal intensity,ScMyo3,0.25
same,SPOT peptide array binding signal intensity,ScMyo5,≤ 0
same,SPOT peptide array binding signal intensity,ScNbp2,294
same,SPOT peptide array binding signal intensity,ScPex13,≤ 0
same,SPOT peptide array binding signal intensity,ScRvs167,12.3
same,SPOT peptide array binding signal intensity,ScSho1,1020
same,SPOT peptide array binding signal intensity,ScSla1-D1-D2,224
same,SPOT peptide array binding signal intensity,ScSla1-D3,1.25
same,SPOT peptide array binding signal intensity,SpAbp1-D1,186
same,SPOT peptide array binding signal intensity,SpBbc1,2
same,SPOT peptide array binding signal intensity,SpBzz1-D1,255
same,SPOT peptide array binding signal intensity,SpBzz1-D2,0.375
same,SPOT peptide array binding signal intensity,SpCyk3,≤ 0
same,SPOT peptide array binding signal intensity,SpHof1,68.5
same,SPOT peptide array binding signal intensity,SpHof1-2,15
same,SPOT peptide array binding signal intensity,SpHof1-3,412
same,SPOT peptide array binding signal intensity,SpHse1,730
same,SPOT peptide array binding signal intensity,SpLsb1,0.25
same,SPOT peptide array binding signal intensity,SpLsb4,≤ 0
same,SPOT peptide array binding signal intensity,SpMyo1,≤ 0
same,SPOT peptide array binding signal intensity,SpNbp2,419
same,SPOT peptide array binding signal intensity,SpPex13,10.5
same,SPOT peptide array binding signal intensity,SpRvs167,6.58
same,SPOT peptide array binding signal intensity,SpSla1-D1-D2,10
same,SPOT peptide array binding signal intensity,SpSla1-D3,18.5
